# Laboratory results as given in PubChem BioAssay AID624305 (National Center for Advancing Translational Sciences (NCATS), 2012).
# Results filed as inconclusive are left out. Active and inactive are the calls of the source. Calls follow the shape of the dose curve; as a rule, active = well fitted activation curve with a large enough effect; inconclusive = small, poorly fitted or top-dose-only effect; inactive = no such curve, though single readings can be large or run the other way.
# Test: qHTS assay for re-activators of p53 using a Luc reporter: Hit Validation; also: nearly all actives have a fitted effect of over 75% in size; as to activation: 0% is about no effect
# Conditions: p53-responsive luciferase reporter cells, luminescence, H1299 line expressing heat-sensitive Ala138Val p53; series mostly up to 46.1 µM; activation: at the top concentration
# In short: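 Hit confirmation with a 1:5 dilution series, at 37 deg C for 24 hrs, in H1299 cells co-expressing temperature-sensitive p53-A138V and p53-responsive luciferase. Nocodazole served as control; luminescence read after 10 min with detection reagent.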
# Potency is read from the fitted curve at half-maximal effect.
SMILES,Potency,activation
COc1ccc(C(=O)Nc2nnc(C(F)(F)F)s2)cc1,10.3 µM (active),–
Cc1ccc(NC(=S)NC(=O)C2CCCC2)c(Br)c1,3.66 µM (active),–
Oc1ccc(N=Cc2c(O)ccc3ccccc23)cc1,–,8.85% (inactive)
COc1cc(C(=O)NCCc2cn3ccc(C)cc3n2)cc(OC)c1OC,–,13.6% [at 9.22 µM] (inactive)
CCn1c(=O)c2ccccc2n(Cc2ccccc2C)c1=O,–,-7.29% (inactive)
C/C(=N\NC(=O)c1cccc(Br)c1)c1ccccn1,9.2 µM (active),–
CSCCC(NC(=O)c1ccc(Cl)cc1Cl)C(=O)N1CC(C)OC(C)C1 (stereo not drawn),–,-22.9% (inactive)
COc1ccc(-c2cc3ccc(F)cc3cn2)cc1,0.92 µM (active),–
CCOc1ccc(N/C=C/C(=O)c2ccccc2)c([N+](=O)[O-])c1,0.461 µM (active),–
O=C(Nc1ccc(N2CCCCCC2)cc1)c1ccc[nH]1,1.16 µM (active),–
COc1ccc(C2=NN(C(C#N)c3ccc(OC)cc3)C(c3ccccc3)C2)cc1 (stereo not drawn),14.6 µM (active),–
CC(=O)c1cccc(NC(=O)c2sc(Cl)nc2C)c1,–,7.29% (inactive)
C/C(=N\N=c1/scc(C)n1Cc1ccco1)c1cccc([N+](=O)[O-])c1,–,17.7% (inactive)
Cc1cccc(NC2SC(=O)N(c3ccccc3)C2=O)c1 (stereo not drawn),–,41.1% (inactive)
O=C(Nc1cccc(O)c1)C(=O)Nc1ccccn1,2.31 µM (active),–
O=C(NNC(=S)NC1CCCCC1)c1cccs1,–,0% (inactive)
O=C(CSc1nnc(-c2ccc(O)cc2)o1)Nc1ccc2c(c1)OCCO2,8.2 µM (active),–
N#CC(Cc1ccccc1)(Cc1ccccc1)C(=O)NN,–,-87.5% (inactive)
O=C(Nc1nc2ccccc2s1)c1ccc2c(c1)OCO2,0.206 µM (active),–

SMILES,Potency,activation
Cc1ccc(C)n1-c1sc2c(c1C(=O)O)CCCC2,–,16.1% (inactive)
Cc1cc(=O)[nH]c(N/N=C/c2ccccn2)n1,13 µM (active),–
CCOC(=O)c1c(C)[nH]c(C(=O)OCCOc2ccccc2C)c1C,1.3 µM (active),–
Cc1noc(C)c1COc1ccc(C(=O)NCCOc2ccccc2)cc1,–,25% (inactive)
C=CCn1c(C)cc(C(=O)COC(=O)c2ccc(N)c([N+](=O)[O-])c2)c1C,0.411 µM (active),–
O=C(CC(=O)c1ccccc1O)c1cccc(F)c1,–,22.4% (inactive)
Cn1c(C(=O)Nc2ccc3c(c2)OCCO3)cc2sccc21,5.8 µM (active),–
COc1ccccc1NC(CC(=O)c1ccccc1)C(=O)OCC(=O)c1ccc(C)cc1 (stereo not drawn),0.206 µM (active),–
Cc1ccc(OCCN2CCOCC2)cc1C,–,23.4% (inactive)
COc1cccc(N(C(=O)c2nc3nccc(C)n3n2)c2nc3ccccc3s2)c1,7.31 µM (active),–
CC(=O)Nc1ccc(SCC(=O)c2cc(C)n(-c3ccccc3)c2C)cc1,5.8 µM (active),–
Cc1ccc(NC(CC(=O)c2ccccc2)c2ccc(F)cc2)cc1 (stereo not drawn),–,25.5% (inactive)
CCOC(=O)C1CCN(S(=O)(=O)Cc2ccccc2)C1=O (stereo not drawn),–,0.521% (inactive)
COc1ccc2c(=O)c(-c3nc(C)cs3)coc2c1,2.06 µM (active),–
Nc1nonc1-n1nnc(C(=O)N/N=C/c2cc(Br)ccc2O)c1CSC1=NCCS1,–,-26.8% [at 9.22 µM] (inactive)
Cc1ccc(NC(=S)NCC2CCCO2)c(OC(F)F)c1 (stereo not drawn),–,30.7% (inactive)
COc1ccc(C(C)(C)C)cc1NC(=O)Nc1ccc2c(c1)OCO2,–,22.4% (inactive)
C1=C(CCNc2ncnc3nc[nH]c23)CCCC1,1.64 µM (active),–
COc1cc(/C=N/Nc2nc3ccccc3s2)ccc1OC(=O)c1ccccc1F,1.46 µM (active),–
